Assay results taken from PubChem BioAssay (NCI).
About 79,000 compounds went through this panel and 15% of them were active in at least one assay; those are over-represented in the sample as a whole. Unmarked numbers belong to inactive results. The source made the active and inactive calls. Cut-off read from the data, not from the text of the source: active = growth inhibition above about 70%; inactive = the rest.

Assays:
[1] = NCI Yeast Anticancer Drug Screen. Data for the wt1 strain (AID 149);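 note: 0% = growth of vehicle-treated wt1 cultures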; conditions: S. cerevisiae wt1 strain (SPY 50644) growth inhibition, stronger effect = higher value
Summary of the method: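 Yeast wt1 strain exposed to compounds; growth inhibition measured relative to vehicle-treated controls.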

[2] = NCI Yeast Anticancer Drug Screen. Data for the rad50EPP+ strain (AID 151);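 note: 0% = growth of vehicle-treated control cultures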; conditions: S. cerevisiae rad50 mutant strain, stronger effect = higher value
Summary of the method: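 Growth inhibition read against vehicle controls in rad50EPP+ yeast, a strain altered in DNA damage repair, after compound exposure.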

[3] = NCI Yeast Anticancer Drug Screen. Data for the mgt1 strain (AID 153); conditions: S. cerevisiae mgt1 mutant growth inhibition, stronger effect = higher value
Summary of the method: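 mgt1 yeast grown with test compound; read-out is growth inhibition versus vehicle-treated cultures.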

[4] = NCI Yeast Anticancer Drug Screen. Data for the rad50 strain (AID 155);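 note: 0% = growth of vehicle-only cultures of the same strain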; conditions: S. cerevisiae rad50 strain growth inhibition, stronger effect = higher value
Summary of the method: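 Yeast carrying a defined DNA repair defect were exposed to test compounds, and growth was compared with vehicle-treated controls to give percent inhibition.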

[5] = NCI Yeast Anticancer Drug Screen. Data for the mec2-1 strain (AID 157); conditions: S. cerevisiae mec2-1 strain, stronger effect = higher value
Summary of the method: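 Yeast mec2-1 mutant treated with compound. Readout: growth inhibition vs vehicle controls.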

[6] = NCI Yeast Anticancer Drug Screen. Data for the rad14 strain (AID 159);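 note: 0% = growth of vehicle-treated control cultures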; conditions: S. cerevisiae rad14 strain growth inhibition, stronger effect = higher value
Summary of the method: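 Yeast cells carrying a defined DNA-repair defect were exposed to compounds, and growth inhibition was calculated relative to vehicle-treated control cultures.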

[7] = NCI Yeast Anticancer Drug Screen. Data for the sgs1 mgt1 strain (AID 161);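 note: 0% = growth of cultures given vehicle only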; conditions: S. cerevisiae sgs1 mgt1 strain, stronger effect = higher value
Summary of the method: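 Mutant yeast exposed to compound; growth scored against vehicle-only wells.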

[8] = NCI Yeast Anticancer Drug Screen. Data for the CLN2oe strain (AID 163);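 note: 0% = growth of vehicle-only control cultures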; conditions: S. cerevisiae CLN2oe strain, stronger effect = higher value
Summary of the method: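 Read-out: yeast growth inhibition, expressed relative to vehicle-only controls. The strain bears an engineered cell-cycle alteration.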

[9] = NCI Yeast Anticancer Drug Screen. Data for the cln2 rad14 strain (AID 165);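 note: 0% = growth equal to vehicle treated cultures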; conditions: S. cerevisiae cln2 rad14 strain, stronger effect = higher value
Summary of the method: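 cln2 rad14 yeast strain; compound exposure; growth inhibition read vs vehicle controls.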

[10] = NCI Yeast Anticancer Drug Screen. Data for the bub3 strain (AID 167); conditions: S. cerevisiae bub3 mutant strain, stronger effect = higher value
Summary of the method: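 Compounds were applied to a genetically altered yeast strain carrying a cell-cycle control defect. Growth inhibition was scored against vehicle-treated controls.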

[11] = NCI Yeast Anticancer Drug Screen. Data for the wt2 strain (AID 169);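 note: 0% = growth of vehicle-treated yeast cultures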; conditions: S. cerevisiae wt2 strain growth inhibition, stronger effect = higher value
Summary of the method: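 Read-out: growth inhibition versus vehicle-treated control cultures after compound exposure of the yeast strain.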

[12] = NCI Yeast Anticancer Drug Screen. Data for the mlh1 strain (AID 171);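 note: 0% = growth of vehicle-treated control cultures of the same strain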; conditions: S. cerevisiae mlh1 strain growth inhibition, stronger effect = higher value
Summary of the method: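 Read-out: growth inhibition versus vehicle controls. Strain: engineered yeast with a defined DNA repair or cell cycle defect, compound-treated.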

[13] = NCI Yeast Anticancer Drug Screen. Data for the sgs1 strain (AID 173);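 note: 0% = growth of vehicle-only control cultures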; conditions: S. cerevisiae sgs1 mutant, stronger effect = higher value
Summary of the method: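 Read-out: yeast growth inhibition relative to vehicle controls, following compound exposure of a strain with a defined DNA repair/cell cycle alteration.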

[14] = NCI Yeast Anticancer Drug Screen. Data for the rad18 strain (AID 177); conditions: S. cerevisiae rad18 mutant growth inhibition, stronger effect = higher value
Summary of the method: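 Readout: growth inhibition vs vehicle controls. Cells: genetically altered yeast strain, DNA repair defect.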

[15] = at 5.0 µM (retest, dose inferred, filed as 0.5)
[16] = at 50.0 µM (retest, dose inferred, filed as 5.0)

## CCN(CC)CCSc1c2ccccc2nc2cc(NCC(=O)Nc3ccccc3-c3ccccc3NC(=O)CNc3ccc4c(SCCN(CC)CC)c5ccccc5nc4c3)ccc12
[1]; at 1.2 µM
  growth inhibition: -21%
[1]; at 3.7 µM
  growth inhibition: -16%
[1]; at 11.0 µM
  growth inhibition: -25%
[1]; at 33.0 µM
  growth inhibition: 23%
[1]; at 100.0 µM
  growth inhibition: 96% (active)
[2]; at 1.2 µM
  growth inhibition: 9%
[2]; at 3.7 µM
  growth inhibition: 10%
[2]; at 11.0 µM
  growth inhibition: -8%
[2]; at 33.0 µM
  growth inhibition: 38%
[2]; at 100.0 µM
  growth inhibition: 89% (active)
[3]; at 1.2 µM
  growth inhibition: 9%
[3]; at 3.7 µM
  growth inhibition: 17%
[3]; at 11.0 µM
  growth inhibition: 19%
[3]; at 33.0 µM
  growth inhibition: 85% (active)
[3]; at 100.0 µM
  growth inhibition: 97% (active)
[4]; at 1.2 µM
  growth inhibition: 13%
[4]; at 3.7 µM
  growth inhibition: 15%
[4]; [15]
  growth inhibition: 23%
[4]; at 11.0 µM
  growth inhibition: 15%
[4]; at 33.0 µM
  growth inhibition: 75% (active)
[4]; [16]
  growth inhibition: 96% (active)
[4]; at 50.0 µM
  growth inhibition: 89.5% (active)
[4]; at 100.0 µM
  growth inhibition: 95% (active)
[5]; at 1.2 µM
  growth inhibition: 23%
[5]; at 3.7 µM
  growth inhibition: 22%
[5]; [15]
  growth inhibition: 20%
[5]; at 11.0 µM
  growth inhibition: 16%
[5]; at 33.0 µM
  growth inhibition: 91% (active)
[5]; [16]
  growth inhibition: 98% (active)
[5]; at 50.0 µM
  growth inhibition: 89.5% (active)
[5]; at 100.0 µM
  growth inhibition: 97% (active)
[6]; at 1.2 µM
  growth inhibition: -14%
[6]; at 3.7 µM
  growth inhibition: -15%
[6]; at 11.0 µM
  growth inhibition: -12%
[6]; at 33.0 µM
  growth inhibition: 74% (active)
[6]; at 100.0 µM
  growth inhibition: 96% (active)
[7]; [15]
  growth inhibition: 21%
[7]; [16]
  growth inhibition: 97% (active)
[7]; at 50.0 µM
  growth inhibition: 89.2% (active)
[8]; at 1.2 µM
  growth inhibition: 2%
[8]; at 3.7 µM
  growth inhibition: 7%
[8]; at 11.0 µM
  growth inhibition: 11%
[8]; at 33.0 µM
  growth inhibition: 44%
[8]; at 100.0 µM
  growth inhibition: 96% (active)
[9]; [15]
  growth inhibition: 15%
[9]; [16]
  growth inhibition: 13%
[9]; at 50.0 µM
  growth inhibition: 41%
[10]; at 1.2 µM
  growth inhibition: 36%
[10]; at 3.7 µM
  growth inhibition: 30%
[10]; [15]
  growth inhibition: 27%
[10]; at 11.0 µM
  growth inhibition: 31%
[10]; at 33.0 µM
  growth inhibition: 92% (active)
[10]; [16]
  growth inhibition: 89% (active)
[10]; at 50.0 µM
  growth inhibition: 90.5% (active)
[10]; at 100.0 µM
  growth inhibition: 98% (active)
[11]; at 1.2 µM
  growth inhibition: -5%
[11]; at 3.7 µM
  growth inhibition: -3%
[11]; at 11.0 µM
  growth inhibition: 2%
[11]; at 33.0 µM
  growth inhibition: 48%
[11]; at 100.0 µM
  growth inhibition: 96% (active)
[12]; at 1.2 µM
  growth inhibition: -12%
[12]; at 3.7 µM
  growth inhibition: -7%
[12]; at 11.0 µM
  growth inhibition: -5%
[12]; at 33.0 µM
  growth inhibition: 80% (active)
[12]; at 100.0 µM
  growth inhibition: 96% (active)
[13]; at 1.2 µM
  growth inhibition: -14%
[13]; at 3.7 µM
  growth inhibition: -18%
[13]; at 11.0 µM
  growth inhibition: -22%
[13]; at 33.0 µM
  growth inhibition: 63%
[13]; at 100.0 µM
  growth inhibition: 96% (active)
[14]; at 1.2 µM
  growth inhibition: 16%
[14]; at 3.7 µM
  growth inhibition: 12%
[14]; at 11.0 µM
  growth inhibition: 11%
[14]; at 33.0 µM
  growth inhibition: 69%
[14]; at 100.0 µM
  growth inhibition: 97% (active)

## [Cl][Pt+2][Cl].[NH-]CC1(C[NH-])CCCCC1
[1]; at 1.2 µM
  growth inhibition: -67%
[1]; at 3.7 µM
  growth inhibition: -17%
[1]; at 11.0 µM
  growth inhibition: 99% (active)
[1]; at 33.0 µM
  growth inhibition: 99% (active)
[1]; at 100.0 µM
  growth inhibition: 98% (active)
[2]; at 1.2 µM
  growth inhibition: -41%
[2]; at 3.7 µM
  growth inhibition: -6%
[2]; at 11.0 µM
  growth inhibition: 96% (active)
[2]; at 33.0 µM
  growth inhibition: 98% (active)
[2]; at 100.0 µM
  growth inhibition: 98% (active)
[3]; at 1.2 µM
  growth inhibition: -44%
[3]; at 3.7 µM
  growth inhibition: 12%
[3]; at 11.0 µM
  growth inhibition: 98% (active)
[3]; at 33.0 µM
  growth inhibition: 99% (active)
[3]; at 100.0 µM
  growth inhibition: 98% (active)
[4]; at 1.2 µM
  growth inhibition: -63%
[4]; at 3.7 µM
  growth inhibition: -37%
[4]; [15]
  growth inhibition: 26%
[4]; at 11.0 µM
  growth inhibition: 86% (active)
[4]; at 33.0 µM
  growth inhibition: 98% (active)
[4]; [16]
  growth inhibition: 100% (active)
[4]; at 50.0 µM
  growth inhibition: 91.1% (active)
[4]; at 100.0 µM
  growth inhibition: 98% (active)
[5]; at 1.2 µM
  growth inhibition: -67%
[5]; at 3.7 µM
  growth inhibition: -19%
[5]; [15]
  growth inhibition: 21%
[5]; at 11.0 µM
  growth inhibition: 98% (active)
[5]; at 33.0 µM
  growth inhibition: 99% (active)
[5]; [16]
  growth inhibition: 100% (active)
[5]; at 50.0 µM
  growth inhibition: 91.9% (active)
